# Target: T1, Aspartate--tRNA(Asp/Asn) ligase (Mycobacterium tuberculosis (strain ATCC 25618 / H37Rv)) (UniProt P9WFW3)
# T1 sequence (whole entry): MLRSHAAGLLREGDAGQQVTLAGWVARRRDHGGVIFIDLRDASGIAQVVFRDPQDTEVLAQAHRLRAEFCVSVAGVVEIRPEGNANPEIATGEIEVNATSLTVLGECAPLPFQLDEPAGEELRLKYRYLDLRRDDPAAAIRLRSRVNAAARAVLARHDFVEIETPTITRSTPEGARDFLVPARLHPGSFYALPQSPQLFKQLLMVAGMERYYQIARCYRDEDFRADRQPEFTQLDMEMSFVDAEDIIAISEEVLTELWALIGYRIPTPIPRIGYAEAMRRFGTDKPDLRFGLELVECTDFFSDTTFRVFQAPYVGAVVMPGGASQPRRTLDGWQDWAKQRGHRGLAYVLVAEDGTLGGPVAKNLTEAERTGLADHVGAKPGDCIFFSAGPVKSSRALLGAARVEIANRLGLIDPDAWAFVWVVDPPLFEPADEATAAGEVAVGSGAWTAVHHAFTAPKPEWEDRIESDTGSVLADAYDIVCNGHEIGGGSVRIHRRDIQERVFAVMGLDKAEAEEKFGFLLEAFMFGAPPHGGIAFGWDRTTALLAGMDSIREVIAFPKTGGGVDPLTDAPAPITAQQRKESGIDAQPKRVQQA
# Test: Assay for Asp RNA synthetase-1 from Mycobacterium tuberculosis
# Format: functional
# Set-up: scale not given: in the data most compounds retested in dose-response had high values
# Conditions: 30 µM
row,Structure (SMILES),Percent Effect [%]
1,COc1ccnc(N2CCN(C(=O)Cc3ccc(C)s3)CC2)n1,2.36
2,COC(CNC(=O)N1CCC(n2cncn2)CC1)c1ccccc1 (centres undefined),-3.54
3,Cc1ccc(CC(=O)N2CC[C@@H]3CN(CCN(C)C)CCO[C@@H]3C2)cc1,6.89
4,Cn1cc(CN2CC[C@H]3C[C@H](c4nc(C5CC5)cs4)O[C@@H]3C2)cn1,-0.624
5,CCCS(=O)(=O)Nc1ccc2c(c1)OCC(C)(C)C(=O)N2C,-4.25
6,O=c1c2sccc2nc2n1CCN(Cc1cccs1)CC2,6.74
7,CS(=O)(=O)NCC1CCCN(C(=O)COc2ccc(F)cc2)C1 (centres undefined),-1.75
8,Cc1cc(C)n(CC2CCCCN2C(=O)c2ccc3nncn3c2)n1 (centres undefined),-3.1
9,Cc1ccc([C@@H]2CN(C(=O)c3cccnn3)C[C@H]2NC(=O)C2CC2)cc1,-3.85
10,CC(C)c1cc(NC(=O)CN2CCC(N3CCCCC3)CC2)on1,0.301
11,CN(C)CC1CN(Cc2cccc(C(=O)N(C)C)c2)CCO1 (centres undefined),-3.06
12,CC(=O)NCc1ccc(C(=O)N2CCCC2c2cnn(C)c2)o1 (centres undefined),1.21
13,Cn1cnc(-c2cc(C(=O)N3CCOCC3)c3ccccn23)c1,1.18
14,CC(C)(C)c1nc(CN(Cc2cccs2)C2CCS(=O)(=O)C2)no1 (centres undefined),1.32
15,CCc1nccn1C1CCCN(C(=O)c2cnc3ccccc3n2)C1 (centres undefined),1.02
16,O=C(c1ccoc1)N1CC[C@@H]2O[C@H](COCc3ccccn3)CC[C@@H]21,1.36
17,CCN1CCN(C(=O)c2ccn(C)c(=O)c2)CC1,2.87
18,CCN(CC)C(=O)CCc1c(C)nc2cc(O)nn2c1C,-1.56
19,Cc1cc(NCc2cccnc2)n2nc(C)cc2n1,-2.06

# Source: ChEMBL document CHEMBL3988442, “University of Dundee, Small-Polar-MMV Screening Library” (2021)
